Measurements taken from PubChem BioAssay AID1305 (SRMLSC, 2008).
Screen size: about 1,200 compounds; fewer than 10 were called active. No rule for the calls is given here. Only a sample is shown.

Assay: 5-FOA growth of efflux-deficient control yeast, dose response, counter-screen for RAM network inhibitor project, S. cerevisiae, OD615 (AID 1305);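 also: plate controls were vehicle for no effect and reference inhibitor for full effect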
Conditions: S. cerevisiae efflux-deficient reporter strain, 5-FOA growth OD615, 2 days, stronger effect = higher value; at 100 µM unless noted

SMILES	max inhibition
CCC(C)(C)c1ccc(Oc2ccc(NC(=O)COC(=O)C3=COCCO3)cc2)cc1	1.41% (inactive)
Cc1ccccc1CSCCNC(=O)c1ccc(N(C)S(=O)(=O)c2ccccc2)cc1	3.2% (inactive)
Fc1ccc(-n2c(Cc3ccccc3)nnc2SCc2nc(-c3ccc(Cl)cc3)no2)cc1	1.1% [setting not given] (inactive)
COCCN(C(=O)C(C)C)c1nnc(-c2ccc(C(C)(C)C)cc2)s1	1.87% [at 50 µM] (inactive)
COc1ccc(/C=C(\NC(=O)c2ccc(OCC(C)C)cc2)C(=O)OCc2ccco2)cc1	3.48% (inactive)
O=C(COC(=O)/C(=C/c1cccs1)c1cccs1)NCc1ccccc1Cl	1.81% [at 25 µM] (inactive)
Cc1c(N=Nc2ccc(N(C)C)cc2)c(=O)n(-c2ccccc2)n1C	20% (inactive)
CN(C)S(=O)(=O)c1cccc(NC(=O)COC(=O)C2(c3ccccc3F)CCCC2)c1	1.8% [at 50 µM] (inactive)
CCOC(=O)c1sc2nc(CSCC(=O)OCc3ccc(C(=O)OC)o3)[nH]c(=O)c2c1C	2.47% [at 50 µM] (inactive)
CCN=C1S/C(=C\c2cc(Br)ccc2OCC(=O)OCC)C(=O)N1CC	3.82% [at 50 µM] (inactive)
Cc1cccc(-n2c(SCC(=O)Nc3cccc(S(=O)(=O)NC4=NCCCCC4)c3)nc3ccccc3c2=O)c1C	2.12% [setting not given] (inactive)
c1ccc(-c2csc(N3CCc4ccccc4C3)n2)cc1	4.47% (inactive)
O=C(COC(=O)/C=C/c1nc2ccccc2s1)Nc1ccccc1Oc1ccccc1	1.95% [at 1.563 µM] (inactive)
O=C(OCc1ccc(Br)cc1)c1cccc(-c2nnc(-c3ccccc3)o2)c1	3.97% [at 50 µM] (inactive)
CC(=O)c1c(Nc2ccccc2)sc(C(=O)c2ccccc2)c1C	4.16% [at 50 µM] (inactive)
CCCSc1nc(NCc2ccco2)c2c3c(sc2n1)COC(C)(CC)C3 (stereo not drawn)	4.05% [at 50 µM] (inactive)
Cc1ccc(NC2=C(Cl)C(=O)OC2OC(=O)c2ccccc2C)cc1 (stereo not drawn)	1.91% [at 50 µM] (inactive)
Cc1cc(C)cc(NC(=O)CSCc2cnn(-c3ccccc3)c2-n2cccc2)c1	6.62% (inactive)
COC(=O)CCCCCN1C(=O)NC(c2ccc(-c3ccccc3)cc2)C(C(=O)OCc2ccccc2)=C1C (stereo not drawn)	4.42% [at 25 µM] (inactive)
O=C(NCc1ccccc1)C1=C[C@@H](c2ccc(C(F)(F)F)cc2)C[C@@H](OCc2ccc(CO)cc2)O1	3.48% (inactive)
Cc1ccc(N=Nc2c(C)[nH]n(-c3ccccc3)c2=O)cc1	1.87% [at 50 µM] (inactive)
COC(=O)c1sccc1NC(=O)c1csc2c1CCCC2	4.49% [at 25 µM] (inactive)
CC(O)C(NS(=O)(=O)c1ccc(Cl)cc1)C(=O)OCc1cc([N+](=O)[O-])cc2c1OCOC2 (stereo not drawn)	1.67% (inactive)
COc1ccc(Cl)cc1NC(=O)NC(C)C(C)(C)C (stereo not drawn)	1.97% [setting not given] (inactive)

SMILES	max inhibition
CCOC(=O)CC(=O)CSc1nc(-c2ccccc2)cc(-c2ccc(Cl)cc2)c1C#N	1.73% [setting not given] (inactive)
C=CCOC(=O)C1=C(C)NC(SCC(=O)OCC)=C(C#N)C1c1ccc(C)cc1 (stereo not drawn)	4.12% (inactive)
CCCCn1ccnc1C(=O)c1cccc(S(=O)(=O)N2c3ccccc3CC2C)c1 (stereo not drawn)	3.37% (inactive)
CN(c1ccccc1)c1ccc(/C=c2\s/c(=C(/C#N)C(=O)C(C)(C)C)n(Cc3ccco3)c2=O)cc1	4.2% [at 25 µM] (inactive)
N/C(Cc1ccc([N+](=O)[O-])cc1)=N\OC(=O)COc1ccc2ccccc2c1	1.6% (inactive)
COc1ccc(/C(C)=N/Nc2cc(C(F)(F)F)ccc2Cl)c(OC)c1	2.82% (inactive)
Cc1cc2ccccc2n1CCNC(=O)COc1ccc2ccccc2c1	4.22% (inactive)
N#C/C(=C\C1=C(N2CCOCC2)C(=C\c2ccccc2)/CC1)C(=O)Nc1ccccc1F	1.39% [setting not given] (inactive)
COc1ccc(O[C@H]2C=C[C@@H](c3ccccc3)O[C@@H]2CO/N=C/C[C@@H]2C=C[C@H](OC(C)=O)[C@@H](COC(C)=O)O2)cc1	1.15% [setting not given] (inactive)
O=C(COC(=O)CCCNC(=O)c1ccc(Cl)cc1)Nc1cc(Cl)ccc1Cl	3.65% (inactive)
COc1c(Br)cc2c(C)c(C(=O)N3CCOCC3)oc2c1Br	1.57% [setting not given] (inactive)
CCC1C/C(=C/c2cccs2)C(=O)/C(=C/c2cccs2)C1 (stereo not drawn)	6.29% (inactive)
CCc1nc(Nc2ccc3nccnc3c2)c2oc3ccccc3c2n1	13.2% (inactive)
Oc1c(Cl)cc(Cl)c(Cl)c1Cc1c(O)c(Cl)cc(Cl)c1Cl	0.89% [setting not given] (inactive)
O=C(CCC(=O)OCc1cccc(C(=O)Oc2ccccc2)c1)Nc1cccc2ccccc12	2.95% [at 12.5 µM] (inactive)
O=C1/C(=C/c2ccc3c(c2)OCO3)CCC/C1=C\c1ccc2c(c1)OCO2	4.85% [at 50 µM] (inactive)
CCOC(=O)CSC1=C(C#N)C(c2ccco2)C(C(=O)OCc2ccccc2)=C(C)N1 (stereo not drawn)	1.67% (inactive)
Cc1ccc(S(=O)(=O)c2c(N)n(C)c3nc4ccccc4nc23)cc1	4.57% (inactive)
CCC(C(=O)OCC(=O)Nc1c(Cl)cc(Cl)cc1Cl)c1ccccc1 (stereo not drawn)	2.14% [setting not given] (inactive)
C=CCO/N=C(\C)c1c(O)c(C)c(-c2ccccc2)n(-c2ccccc2)c1=O	3.26% (inactive)
COc1ccc2c(c1)CCc1c(C(=O)N3CCc4ccccc4C3)noc1-2	1.6% [setting not given] (inactive)
CCOc1ccc(CN(Cc2ccco2)C(c2cccs2)c2nnnn2C(C)(C)C)cc1 (stereo not drawn)	4.45% (inactive)
Cc1ccc(C(=O)/C=C/c2c(C)nn(-c3ccccc3)c2Cl)cc1	7.53% (inactive)
CCCCC(C(=O)OCC(=O)c1ccc(OC)cc1)N1C(=O)c2ccccc2C1=O (stereo not drawn)	4.61% (inactive)
